For assay [1], the target named is Glucocorticoid receptor (Homo sapiens) (UniProt P04150). Briefly: qHTS assay for small molecule agonists of glucocorticoid receptor signaling (AID 588532; active = well fitted curve in the direction sought with a large enough effect in the signal ratio, with a control signal flat; the % refers to the signal ratio;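 also: 100% = dexamethasone at 0.1 µM and 0% = DMSO only wells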). Particulars: HeLa MMTV-bla, beta-lactamase ratio, agonist, 18 h; stronger effect = higher value; percent of dexamethasone control, DMSO zero. The procedure, abridged:
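Stimulation of a glucocorticoid response element-driven beta-lactamase gene was measured in HeLa cells. Responses were scaled between DMSO basal and 0.1 uM dexamethasone, then fitted for half-maximal stimulation.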
(In general: In qHTS, concentration-response curves come from the screen itself.)

For assay [2] the target is unchanged. As to the kind of experiment: qHTS assay for small molecule antagonists of glucocorticoid receptor signaling (AID 588533; active = well fitted inhibition curve with a large enough effect in the signal ratio, with a control signal flat, not every such curve was filed as active; the % refers to the signal ratio;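 also: cells stimulated with 2 nM dexamethasone as agonist; % is scaled to controls: 0 for no effect and ±100 for the full control effect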). Particulars: HeLa MMTV-bla, GRE beta-lactamase ratio, antagonist mode, 18 h; series mostly up to 76.8 µM. The procedure, abridged: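 Antagonist-mode qHTS: compound titrations added to GRE-bla HeLa cells, then dexamethasone 2 nM final; 18 h, 37 C. CCF4 FRET fluorescence normalized to dexamethasone and DMSO; IC50 from Hill fit.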

In assay [3] the target is Peroxisome proliferator-activated receptor gamma (Homo sapiens) (UniProt P37231). Briefly: qHTS assay for small molecule agonists of peroxisome proliferator-activated receptor gamma signaling (AID 588536; active = well fitted curve in the direction sought with a large enough effect in the signal ratio, with a control signal flat, not every such curve was filed as active; the % refers to the signal ratio;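 also: 0% = DMSO basal wells and 100% = rosiglitazone at 2 µM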). The settings on record: HEK293 PPARg-UAS-bla, beta-lactamase ratio, 16 h, percent of rosiglitazone response, DMSO as zero; series mostly up to 76.7 µM. In short, it runs like this: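 Ratiometric blue/green fluorescence (405 nm excitation; 460 and 530 nm emission) from CCF4-loaded HEK293 reporter cells serves as signal. Exposure to test compounds lasts 16 h at 37 C in medium containing 1% charcoal/dextran-treated serum.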
Peroxisome proliferator-activated receptor gamma (Homo sapiens), sequence (P37231 whole entry, looked up): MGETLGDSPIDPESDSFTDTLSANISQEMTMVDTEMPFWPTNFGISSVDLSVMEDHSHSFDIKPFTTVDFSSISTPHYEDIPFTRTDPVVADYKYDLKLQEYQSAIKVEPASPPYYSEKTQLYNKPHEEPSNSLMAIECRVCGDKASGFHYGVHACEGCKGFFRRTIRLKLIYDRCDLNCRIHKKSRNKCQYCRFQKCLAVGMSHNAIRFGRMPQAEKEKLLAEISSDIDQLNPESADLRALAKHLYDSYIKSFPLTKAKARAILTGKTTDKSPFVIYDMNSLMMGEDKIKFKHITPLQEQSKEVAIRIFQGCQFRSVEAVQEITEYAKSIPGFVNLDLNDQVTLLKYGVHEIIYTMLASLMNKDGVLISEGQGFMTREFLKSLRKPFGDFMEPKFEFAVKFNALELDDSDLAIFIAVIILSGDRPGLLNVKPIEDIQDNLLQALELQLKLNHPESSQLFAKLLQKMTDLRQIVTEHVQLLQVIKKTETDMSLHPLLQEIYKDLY

For assay [4], the target named is Vitamin D3 receptor (Homo sapiens) (UniProt P11473). As to the kind of experiment: qHTS assay for small molecule antagonists of vitamin D receptor signaling (AID 588541).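 Also: receptor activated by calcitriol during compound treatment; % is scaled to controls: 0 for no effect and ±100 for the full control effect.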 Particulars: HEK293T VDR-UAS-bla, beta-lactamase ratio, antagonist mode; series mostly up to 76.7 µM. The procedure, abridged: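 VDR-UAS-bla HEK293T cells (2000/well, 2% charcoal-stripped FBS) were treated with titrated compounds plus 1-alpha,25-dihydroxyvitamin D3 (50 nM or 3 nM final) for 16 h at 37 C. CCF4 beta-lactamase fluorescence was read; Hill fits gave IC50.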
Vitamin D3 receptor (Homo sapiens), sequence (P11473 whole entry, looked up): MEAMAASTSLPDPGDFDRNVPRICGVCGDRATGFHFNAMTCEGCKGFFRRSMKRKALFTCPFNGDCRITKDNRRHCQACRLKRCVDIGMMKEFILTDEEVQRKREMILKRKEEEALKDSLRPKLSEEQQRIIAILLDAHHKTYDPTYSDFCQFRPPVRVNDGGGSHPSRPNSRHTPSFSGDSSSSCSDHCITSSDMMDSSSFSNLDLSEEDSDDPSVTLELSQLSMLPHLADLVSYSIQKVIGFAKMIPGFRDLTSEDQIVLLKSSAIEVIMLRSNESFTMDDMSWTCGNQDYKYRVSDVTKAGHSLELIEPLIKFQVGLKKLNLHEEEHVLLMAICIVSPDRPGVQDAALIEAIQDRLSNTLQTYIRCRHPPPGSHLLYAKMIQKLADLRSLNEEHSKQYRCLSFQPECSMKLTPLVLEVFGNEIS

Assay [5] has the same target. As to the kind of experiment: qHTS assay for small molecule agonists of vitamin D receptor signaling (AID 588543).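 Also: 0% = DMSO basal and 100% = reference agonist control.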 The settings on record: HEK293T VDR-UAS-bla, beta-lactamase ratio, 16 h; series mostly up to 76.8 µM. In short, it runs like this:
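Measured: β-lactamase reporter activity (CCF4, 405 nm excitation, 460/530 nm emission) in HEK293T VDR-UAS-bla cells after 16 h compound exposure at 37 °C. Normalization against 50 nM 1α,25-dihydroxyvitamin D3 and DMSO; Hill-fit EC50.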

Assay [6] in a line: qHTS assay for small molecule agonists of retinoid X receptor alpha signaling (AID 588544).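 As to activation: 0% = DMSO basal wells and 100% = reference agonist.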 The settings on record: HEK293T RXRa-UAS-bla, beta-lactamase reporter, 18 h; 530 nm emission.
Assay [7] addresses Retinoic acid receptor RXR-alpha (Homo sapiens) (UniProt P19793). Described as above. Particulars: HEK293T RXRa-UAS-bla, beta-lactamase reporter, 18 h; series mostly up to 76.7 µM.
The nature of assay [8]: qHTS assay for small molecule antagonists of retinoid X receptor alpha signaling (AID 588546; active = well fitted inhibition curve with a large enough effect in the signal ratio, with a control signal flat, not every such curve was filed as active; the % refers to the signal ratio;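 also: cells stimulated with 9-cis-retinoic acid as agonist; % is scaled to controls: 0 for no effect and ±100 for the full control effect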). Particulars: HEK293T RXRa-UAS-bla, beta-lactamase ratio, antagonist mode; measured here: W530 green channel, cytotoxicity proxy. In short, it runs like this:
(§1)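 Beta-lactamase reporter inhibition, read as CCF4 fluorescence ratio (ex 405, em 460/530 nm) after 2 h at RT. HEK293T UAS-bla cells, 2500/well, were stimulated with 9-cis-RA at 500 or 100 nM final alongside test compound for 18 h at 37 C.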

The target of assay [9] is Retinoic acid receptor RXR-alpha (Homo sapiens) (UniProt P19793). The description is as above. Particulars: HEK293T RXRa-UAS-bla, beta-lactamase ratio, antagonist mode. In short, it runs like this: as §1
Retinoic acid receptor RXR-alpha (Homo sapiens), sequence (P19793 whole entry, looked up): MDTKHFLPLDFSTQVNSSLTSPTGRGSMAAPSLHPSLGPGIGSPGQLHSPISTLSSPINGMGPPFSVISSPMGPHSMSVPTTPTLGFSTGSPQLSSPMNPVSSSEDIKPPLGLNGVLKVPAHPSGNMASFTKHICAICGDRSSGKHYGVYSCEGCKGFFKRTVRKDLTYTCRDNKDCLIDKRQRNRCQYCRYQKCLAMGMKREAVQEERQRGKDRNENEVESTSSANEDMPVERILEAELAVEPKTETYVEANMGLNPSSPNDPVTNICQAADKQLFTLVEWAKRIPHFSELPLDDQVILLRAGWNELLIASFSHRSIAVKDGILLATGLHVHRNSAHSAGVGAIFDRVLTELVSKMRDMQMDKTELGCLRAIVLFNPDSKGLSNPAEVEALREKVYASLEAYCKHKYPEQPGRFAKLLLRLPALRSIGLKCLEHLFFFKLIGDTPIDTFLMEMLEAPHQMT
Assay [10] concerns the target Voltage-gated inwardly rectifying potassium channel KCNH2 (Homo sapiens) (UniProt Q12809). As to the kind of experiment: qHTS Assay for Small Molecule Inhibitors of the Human hERG Channel Activity (AID 588834; active = well fitted inhibition curve with a large enough effect;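 also: lower thallium flux fluorescence means stronger hERG block; nearly all actives have a fitted effect of over 50% in size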; also: potency is read from the fitted curve at half-maximal effect). Particulars: U2OS BacMam hERG, FluxOR thallium flux fluorescence; series mostly up to 92.2 µM. In short, it runs like this: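 Blockade is seen as reduced FluxOR thallium-flux fluorescence in U2OS cells expressing hERG from a BacMam construct, in Opti-MEM with 2% FCS. Concentration-response data fitted to the Hill equation for AC50.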

A short description of assay [11]: qHTS assay for small molecule agonists of the antioxidant response element (ARE) signaling pathway (AID 651741; active = well fitted activation curve with a large enough effect in the signal ratio; the % refers to the signal ratio; also: % of control where 0% means no effect). The settings on record: HepG2 ARE-bla reporter, beta-lactamase FRET ratio, 16 h; series mostly up to 96 µM. The procedure, abridged:
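ARE-bla HepG2 cells (beta-lactamase reporter under ARE control) were plated at 2,000 cells/well, preincubated 5 h at 37 C/5% CO2, then treated with DMSO-dissolved compounds for 16 h at 37 C; LiveBLAzer B/G FRET substrate added, fluorescence read after 2 h at room temperature.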

Assay [12] is described as follows: qHTS assay for small molecule activators of the p53 signaling pathway (AID 651743; active = well fitted activation curve with a large enough effect in the signal ratio, not every such curve was filed as active; the % refers to the signal ratio; also: % of control where 0% means no effect). Particulars: HCT-116 p53RE-bla, beta-lactamase FRET ratio, 16 h; stronger effect = higher value. In short, it runs like this:
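p53RE-bla HCT-116 cells with a stably integrated beta-lactamase reporter under p53 response elements were plated, rested 5 hours at 37 C/5% CO2, then exposed to compounds in DMSO for 16 hours at 37 C. LiveBLAzer B/G FRET substrate was read after 2 hours at room temperature.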

A short description of assay [13]: qHTS assay for small molecule activators of the nuclear factor-kappa B (NF-kB) signaling pathway (AID 651749; active = well fitted activation curve with a large enough effect in the signal ratio; the % refers to the signal ratio; also: % of control where 0% means no effect). The settings on record: NF-kB-bla ME-180 cells, beta-lactamase FRET ratio, 16 h; stronger effect = higher value. The procedure, abridged: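 ME-180 cells stably carrying a beta-lactamase reporter under an NF-kB response element were exposed to compound or DMSO vehicle for 16 hr at 37C, 5% CO2. Pathway activation was read by FRET, since reporter expression disrupts FRET.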

Assay [14] in a line: qHTS assay for small molecule antagonists of peroxisome proliferator-activated receptor delta signaling (AID 588535; active = well fitted inhibition curve with a large enough effect in the signal ratio, with a control signal flat, not every such curve was filed as active; the % refers to the signal ratio;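 as to max response: cells co-treated with a PPAR-delta agonist as stimulator during compound exposure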). The settings on record: HEK293T PPARd-UAS-bla, beta-lactamase FRET ratio, 18 h; 460 nm channel. In short, it runs like this: (§2)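 GeneBLAzer PPAR-delta-UAS-bla HEK293T cells in medium with 2% charcoal/dextran FBS were preincubated 5 hrs at 37 C, then given compounds, incubated 18 hrs at 37 C, and read by CCF4 beta-lactamase fluorescence; IC50 from Hill fits.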

The target in assay [15] is Peroxisome proliferator-activated receptor delta (Homo sapiens) (UniProt Q03181). Described as above. Particulars: HEK293T PPARd-UAS-bla, beta-lactamase FRET ratio, 18 h; series mostly up to 76.7 µM. The procedure, abridged: as §2
Peroxisome proliferator-activated receptor delta (Homo sapiens), sequence (Q03181 whole entry, looked up): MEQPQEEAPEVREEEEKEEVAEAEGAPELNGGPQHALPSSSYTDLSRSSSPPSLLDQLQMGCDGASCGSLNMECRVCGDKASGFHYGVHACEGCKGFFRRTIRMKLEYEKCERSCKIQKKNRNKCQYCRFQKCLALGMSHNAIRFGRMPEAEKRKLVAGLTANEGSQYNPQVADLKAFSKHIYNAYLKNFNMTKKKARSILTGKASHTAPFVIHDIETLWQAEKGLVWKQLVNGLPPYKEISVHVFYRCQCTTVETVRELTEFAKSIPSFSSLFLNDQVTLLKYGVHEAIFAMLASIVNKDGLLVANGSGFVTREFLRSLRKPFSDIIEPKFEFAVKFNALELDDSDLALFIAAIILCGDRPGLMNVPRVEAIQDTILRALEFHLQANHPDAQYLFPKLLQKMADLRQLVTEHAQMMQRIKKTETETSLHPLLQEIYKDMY
Assay [16] addresses Peroxisome proliferator-activated receptor gamma (Homo sapiens) (UniProt P37231). As to the kind of experiment: qHTS assay for small molecule antagonists of peroxisome proliferator-activated receptor gamma signaling (AID 588537; active = well fitted inhibition curve with a large enough effect in the signal ratio, with a control signal flat, not every such curve was filed as active; the % refers to the signal ratio;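 also: reporter cells co-stimulated with 50 nM rosiglitazone agonist during compound treatment; % of control where 0% means no effect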). Particulars: HEK293 PPARg-UAS-bla, beta-lactamase ratio, antagonist mode; series mostly up to 76.8 µM. The procedure, abridged:
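PPAR-gamma-UAS-bla HEK293 cells (3000/well, 1% charcoal/dextran-stripped FBS) were preincubated 6-6.5 h at 37 C, given titrated compounds, then stimulated with 50 nM rosiglitazone for 16 h. Beta-lactamase activity was read with CCF4 dye; IC50 came from Hill fits.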

The target of assay [17] is Thyroid hormone receptor beta (Homo sapiens) (UniProt P10828). As to the kind of experiment: qHTS assay for small molecule agonists of thyroid hormone receptor beta signaling (AID 588545).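 Also: 0% = DMSO only and 100% = 10 nM T3.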 The settings on record: TR-UAS-bla GripTite HEK 293, beta-lactamase ratio, agonist mode, 18 h, percent of T3 response, DMSO as zero; series mostly up to 76.7 µM. The procedure, abridged: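 TR-UAS-bla GripTite HEK 293 cells (2500/well, medium with 2% charcoal/dextran FBS) were treated in agonist mode for 18 h at 37 C, titrated. Beta-lactamase was read by CCF4 ratio after 2 h; normalized to 10 nM T3 (100%) and DMSO, Hill-fitted for EC50 and efficacy.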
Thyroid hormone receptor beta (Homo sapiens), sequence (P10828 whole entry, looked up): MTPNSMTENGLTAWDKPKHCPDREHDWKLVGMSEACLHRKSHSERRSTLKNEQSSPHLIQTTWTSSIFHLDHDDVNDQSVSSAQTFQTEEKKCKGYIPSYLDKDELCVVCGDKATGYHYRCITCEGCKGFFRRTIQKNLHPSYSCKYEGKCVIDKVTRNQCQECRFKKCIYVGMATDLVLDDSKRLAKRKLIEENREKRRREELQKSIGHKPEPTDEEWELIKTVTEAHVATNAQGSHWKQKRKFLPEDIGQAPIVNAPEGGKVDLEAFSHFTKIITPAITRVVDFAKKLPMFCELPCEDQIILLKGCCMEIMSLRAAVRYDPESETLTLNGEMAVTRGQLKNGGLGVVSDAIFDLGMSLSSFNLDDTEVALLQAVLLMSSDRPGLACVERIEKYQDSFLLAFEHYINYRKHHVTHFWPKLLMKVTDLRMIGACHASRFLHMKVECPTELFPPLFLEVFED

Assay [18] shares this target. Briefly: qHTS assay for small molecule antagonists of thyroid hormone receptor beta signaling (AID 588547; active = well fitted inhibition curve with a large enough effect in the signal ratio, with a control signal flat, not every such curve was filed as active; the % refers to the signal ratio;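 also: cells stimulated with 0.4 nM T3 agonist during compound exposure; % is scaled to controls: 0 for no effect and ±100 for the full control effect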). Particulars: TR-UAS-bla HEK293, beta-lactamase ratio, antagonist mode, 18 h. In short, it runs like this:
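TR-UAS-bla GripTite HEK293 cells in 2% charcoal/dextran FBS medium were preincubated 4 h at 37 C, given compound (0.59 nM to 92 uM) plus 0.4 nM T3 (final) for 18 h, then CCF4 for 2 h at RT; Hill fit gave IC50.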

These results are taken from PubChem BioAssay (NCATS).

Records with an inconclusive call do not appear. Calls of active or inactive are those of the source. Unless noted, calls follow the shape of the full dose curve.

Voltage-gated inwardly rectifying potassium channel KCNH2 (Homo sapiens), sequence (Q12809 whole entry, looked up): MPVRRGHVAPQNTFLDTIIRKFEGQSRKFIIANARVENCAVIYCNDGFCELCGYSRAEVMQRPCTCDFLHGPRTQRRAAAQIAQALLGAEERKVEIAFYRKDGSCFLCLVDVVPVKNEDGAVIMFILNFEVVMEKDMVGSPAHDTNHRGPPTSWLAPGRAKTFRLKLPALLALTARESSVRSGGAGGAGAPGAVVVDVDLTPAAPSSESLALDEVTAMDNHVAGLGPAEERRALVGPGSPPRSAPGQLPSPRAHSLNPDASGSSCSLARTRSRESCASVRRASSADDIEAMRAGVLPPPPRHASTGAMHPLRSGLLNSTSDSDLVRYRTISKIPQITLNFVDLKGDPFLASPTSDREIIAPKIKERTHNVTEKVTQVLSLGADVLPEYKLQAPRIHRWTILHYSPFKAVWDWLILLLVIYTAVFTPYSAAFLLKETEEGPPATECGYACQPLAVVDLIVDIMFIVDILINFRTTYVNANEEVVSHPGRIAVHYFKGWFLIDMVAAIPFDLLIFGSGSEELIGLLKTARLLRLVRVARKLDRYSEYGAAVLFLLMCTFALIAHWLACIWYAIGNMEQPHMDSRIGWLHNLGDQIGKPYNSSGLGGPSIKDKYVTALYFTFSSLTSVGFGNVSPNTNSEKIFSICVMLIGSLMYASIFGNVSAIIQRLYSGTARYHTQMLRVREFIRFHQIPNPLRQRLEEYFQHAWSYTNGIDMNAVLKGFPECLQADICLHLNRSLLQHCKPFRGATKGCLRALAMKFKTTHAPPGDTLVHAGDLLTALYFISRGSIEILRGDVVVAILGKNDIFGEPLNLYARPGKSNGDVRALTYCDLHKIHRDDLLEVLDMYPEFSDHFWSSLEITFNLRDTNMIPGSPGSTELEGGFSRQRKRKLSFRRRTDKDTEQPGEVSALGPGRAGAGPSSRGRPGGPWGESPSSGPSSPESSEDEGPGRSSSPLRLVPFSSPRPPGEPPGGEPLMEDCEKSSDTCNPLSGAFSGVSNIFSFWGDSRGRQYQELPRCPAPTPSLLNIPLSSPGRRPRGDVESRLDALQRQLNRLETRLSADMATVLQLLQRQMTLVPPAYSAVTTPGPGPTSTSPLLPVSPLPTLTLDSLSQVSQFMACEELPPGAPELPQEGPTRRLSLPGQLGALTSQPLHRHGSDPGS
Glucocorticoid receptor (Homo sapiens), sequence (P04150 whole entry, looked up): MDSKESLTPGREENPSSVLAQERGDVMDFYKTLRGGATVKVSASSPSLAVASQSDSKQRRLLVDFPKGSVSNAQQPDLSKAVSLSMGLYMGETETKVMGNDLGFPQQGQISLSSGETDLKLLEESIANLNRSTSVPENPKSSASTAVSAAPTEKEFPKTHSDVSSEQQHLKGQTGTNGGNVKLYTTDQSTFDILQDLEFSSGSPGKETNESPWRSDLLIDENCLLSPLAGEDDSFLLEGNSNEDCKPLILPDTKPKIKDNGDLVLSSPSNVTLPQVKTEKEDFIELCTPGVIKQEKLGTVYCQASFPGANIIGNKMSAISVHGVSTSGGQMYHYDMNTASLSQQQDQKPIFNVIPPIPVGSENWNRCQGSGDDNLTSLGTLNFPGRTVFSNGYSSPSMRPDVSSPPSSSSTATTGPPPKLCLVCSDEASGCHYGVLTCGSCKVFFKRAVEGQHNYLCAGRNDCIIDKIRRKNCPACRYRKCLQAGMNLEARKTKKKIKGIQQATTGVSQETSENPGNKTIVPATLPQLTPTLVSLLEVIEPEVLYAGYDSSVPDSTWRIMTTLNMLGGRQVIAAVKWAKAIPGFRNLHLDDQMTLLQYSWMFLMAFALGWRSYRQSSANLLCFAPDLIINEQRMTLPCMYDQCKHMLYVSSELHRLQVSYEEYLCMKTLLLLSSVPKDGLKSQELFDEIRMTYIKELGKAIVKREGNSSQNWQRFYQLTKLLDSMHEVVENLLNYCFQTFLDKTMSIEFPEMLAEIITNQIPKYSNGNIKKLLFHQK

Take `C1CCOC1`: the activation is 0.528% (inactive) in assay [1], 1.06% (inactive) in assay [12] and 1.14% (inactive) in assay [13]. Moreover, the result in [2], in [3], in assay [4], in assay [5] and in assay [7] was inactive. Moreover, the max response was -14.4% in assay [6], -8.68% in assay [8] and 0.04% (inactive) in [9]. Also, the Potency result in [10] and in [11] was “inactive” throughout.
Regarding `Cc1ccc(C)c([N+](=O)[O-])c1`, the activation in assay [1] is -1.28% (inactive); in [13], 0.199% (inactive). For the same molecule, the max response in assay [14] is -7.2%; in assay [6], -15.2%. Moreover, the Potency entry in [15] and in [10] was “inactive” throughout. Besides, the outcome in [3], in [16], in assay [5], in assay [7] and in assay [17] was inactive.
Consider `CNc1ccc([N+](=O)[O-])cc1`, for which the values for the activation in assay [1] and in assay [13] were -3.38% (inactive) and -1.5% (inactive), respectively. Further, the outcome in assay [2], in assay [3], in assay [16] and in assay [7] was inactive. For the same molecule, the max response in assay [6] was 3.4%; in assay [8], 8.47%; in assay [9], 0.864% (inactive). For the same molecule, the activity change % (negative = inhibition) in [18] is 2.18% (inactive). Moreover, in [10], the Potency entry is “inactive”.
Take `CC(=O)C1(C)CC2=C(CCCC2(C)C)CC1C` (stereo unspecified): the activation in assay [1] was -5.53% (inactive); in [12], -2.14% (inactive). Also, the max response in assay [14] was 12.6%; in [6], -9.8%; in assay [8], -2.18%; in assay [9], 25.5% (inactive). The Potency entry in assay [15] and in [11] was “inactive” each time. Also, the outcome in assay [3], in [4] and in [7] was inactive. The activity change % (negative = inhibition) in assay [18] is -1.03% (inactive). In assay [10], the Potency was 15.8 µM (active).
Turning to `Nc1ccc([N+](=O)[O-])c(N)c1`, the activation is -8.8% (inactive) in assay [1], -5.74% (inactive) in [12] and 0.47% (inactive) in assay [13]. The outcome in assay [2], in [3], in assay [16], in assay [4], in [5] and in assay [7] was inactive. Also, the result in assay [17] was inactive. The max response in assay [6] is -12.6%; in assay [8], -1.48%; in assay [9], -8.62% (inactive). The activity change % (negative = inhibition) in assay [18] was -0.546% (inactive). Moreover, in assay [10], the Potency entry is “inactive”.
On to `C=CCn1c(=O)n(CC=C)c(=O)n(CC=C)c1=O`, for which the figures for the activation in [1] and in assay [12] were -0.0268% (inactive) and 0.0041% (inactive), respectively. For the same molecule, the result in assay [2], in assay [3], in [16], in assay [4], in [5] and in [7] was inactive. In assay [17], the result was inactive. In addition, the max response was -13.5% in assay [6], -12.4% in assay [8] and 6.59% (inactive) in assay [9]. For the same molecule, the activity change % (negative = inhibition) in assay [18] was -0.231% (inactive). Moreover, the Potency entry in assay [10] is “inactive”.
For the molecule `CCCCC=O`, the results for the activation in assay [1] and in assay [13] were -0.364% (inactive) and 0.166% (inactive), respectively. In addition, the result in [2] and in assay [7] was inactive. Besides, the figures for the max response in assay [6] and in [8] were -7.77% and -1.56%, respectively. Also, the activity change % (negative = inhibition) in [18] is -3.59% (inactive). The Potency entry in [10] is “inactive”.
For the molecule `CC(C)Nc1ccccc1`, the activation in assay [1] was -8.21% (inactive); in assay [12] it was -0.311% (inactive); in [13], 0.185% (inactive). The max response is 31.6% in assay [14], -11% in assay [6], -12.9% in assay [8] and 3.31% (inactive) in assay [9]. The Potency result in assay [15], in assay [10] and in assay [11] was “inactive” each time. Also, the result in [3], in assay [4], in assay [5], in assay [7] and in assay [17] was inactive. In assay [18], the activity change % (negative = inhibition) was -21.8% (inactive).
